Hit rate of the full screen: of about 96,000 compounds, about 20,000 (21%) were called active. Not all results are given here. A number with no mark means an inactive call.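 The calls were made as follows: active = CYP2C19 inhibition above a set limit at 5 µM in the primary screen (cut at about 50% in these data); inactive = the rest.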

In this test the target is Cytochrome P450 2C19 (Homo sapiens) (UniProt P33261). The experiment in a line: blockers of cytochrome P450 2C19 activity – biochemical, luminescence, ADME assay, primary screen (AID 778).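 Also: plate controls were negative control wells for no effect and 2.5 mM tranylcypromine positive control for full effect.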 The settings on record: CYP2C19 Supersomes, luciferin-H EGE luminescence, 30 min; at 5 µM; hits give high values.
Cytochrome P450 2C19 (Homo sapiens), sequence (P33261 whole entry, looked up): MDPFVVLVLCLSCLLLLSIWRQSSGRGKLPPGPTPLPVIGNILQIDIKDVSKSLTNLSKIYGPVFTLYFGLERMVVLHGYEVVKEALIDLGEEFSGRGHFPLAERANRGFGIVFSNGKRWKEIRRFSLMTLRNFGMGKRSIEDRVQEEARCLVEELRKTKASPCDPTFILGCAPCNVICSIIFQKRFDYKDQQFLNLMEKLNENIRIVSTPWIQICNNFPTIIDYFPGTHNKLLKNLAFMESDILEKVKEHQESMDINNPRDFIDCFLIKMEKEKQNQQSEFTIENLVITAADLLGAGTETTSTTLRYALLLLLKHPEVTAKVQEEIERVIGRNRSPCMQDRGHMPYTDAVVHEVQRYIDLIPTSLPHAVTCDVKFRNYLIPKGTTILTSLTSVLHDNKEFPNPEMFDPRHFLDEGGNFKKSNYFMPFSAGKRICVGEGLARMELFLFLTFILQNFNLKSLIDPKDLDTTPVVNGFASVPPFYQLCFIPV
`COc1ccc(CCNC(=O)CSc2nc(C)nc3c2oc2ccccc23)cc1OC`: the inhibition is -3.9%.

For the compound `CCOC(=O)c1sc(NC(=O)CSc2nc(C)cc(C(F)(F)F)n2)c(C#N)c1C`, the inhibition is 19.8%.

Take `COc1cc(NS(=O)(=O)c2ccc(N=Cc3c(C)[nH]n(-c4ccccc4)c3=O)cc2)nc(OC)n1`: the inhibition is -18%.

In the case of `CCCSc1nc(NCc2ccco2)c2c3c(sc2n1)COC(C)(CC)C3` (stereo not given), the inhibition is 13.8%.

Consider `N/C(=N\OC(=O)c1cc(-c2ccccc2)nc2ccccc12)c1ccncc1`, for which the inhibition is 29.8%.

Take `CS(=O)(=O)N(C(=O)NC(=O)NC1CCS(=O)(=O)C1)C1CCCCC1` (stereo not given): the inhibition is -6.1%.

With `Cc1cc(=O)n2nc(N3CCCC(C(=O)NCCC4=CCCCC4)C3)sc2n1` (stereo not given), the inhibition is 35.1%.

Take `CCn1nc(NC(=O)c2ccco2)c2cc3ccc(C)cc3nc21`: the inhibition was 7.9%.

As to `Cc1ccc(-c2noc(CSc3nnc(-c4ccncc4)n3-c3ccc(F)cc3)n2)cc1`, the inhibition was 58.3% (active).

Turning to `COc1ccc(CC(=O)c2ccc(O)cc2O)cc1OC`, the inhibition is 88% (active).

`O=[n+]1c2c(n([O-])c3cc(Br)ccc31)CCC2`: the inhibition is 21%.

On to `COc1ccc(/C=C(/NC(=O)c2ccc(C)cc2)c2nc3ccccc3[nH]2)cc1OC`, for which the inhibition is 35.6%.

As to `CC(=O)OC(C(=O)NC1CCCCC1)c1ccccc1` (stereo not given), the inhibition is 20.2%.

Regarding `COc1ccccc1NC1=NC2(CCCC2)N=C(N)N1`, the inhibition is -6%.

As to `COc1ccc(C(=O)Nc2nc(-c3ccc(S(=O)(=O)N4CCOCC4)cc3)cs2)cc1`, the inhibition was 14.6%.

As for `O=C(Nc1ccc2c(c1)OCCO2)C1CCCN(c2ncccn2)C1` (stereo not given), the inhibition is 1.1%.

Regarding `O=C(COC(=O)c1ccc(Oc2ccccc2)cc1)Nc1nnc(-c2ccccc2)o1`, the inhibition is 34.2%.

Take `CC(=O)c1c(C)[nH]c(C(=O)NCCCN2CCCC2)c1C`: the inhibition was -10.9%.

With `O=C(c1ccccc1-c1ccccc1)N1CCOCC1`, the inhibition was 10.3%.

With `Cc1noc(C)c1C(=O)NC(C)c1ccc2c(c1)OCO2` (stereo not given), the inhibition was 64.5% (active).

`S=C(NCc1cccs1)Nc1ccc(Cl)cc1`: the inhibition is 89.7% (active).

On to `COc1ccc(-c2nnn(Cc3nc(N)nc(N4CCCCC4)n3)n2)cc1`, for which the inhibition was 65.2% (active).

For `c1ccc(-n2nnnc2NC2CCCCCC2)cc1`, the inhibition was 33.5%.

In the case of `CCCCC(=O)Nc1nc(C)c(-c2csc(Nc3ccc(Cl)cc3)n2)s1`, the inhibition was 45.9%.

As for `CC(=O)Nc1ccc(S(=O)(=O)N2CCN(CCCOc3cc(C)ccc3C)CC2)cc1`, the inhibition was 84.1% (active).

For `Nc1ccccc1SCc1cc([N+](=O)[O-])cc2c1OCOC2`, the inhibition was 19.4%.

For `C=CCNc1nc(N)c(C(=C(C#N)C#N)c2ccccc2)s1`, the inhibition is 21.5%.

Take `COC(=O)C(C)Oc1ccc2c(-c3cccc([N+](=O)[O-])c3)cc(=O)oc2c1` (stereo not given): the inhibition was 28.8%.

For `Cc1[nH]c(=O)c(C(=O)/C=C/c2ccccc2)c2c1CCCC2`, the inhibition was 80.5% (active).

Turning to `Cc1cc2c(c(=O)n1C)C(C(C)C)C(C#N)=C(N)O2` (stereo not given), the inhibition was 3.4%.

As for `CCCCOC(=O)c1ccc(N2C(=O)CC(N3CCN(C/C=C/c4ccccc4)CC3)C2=O)cc1` (stereo not given), the inhibition was 86.2% (active).

`COc1ccc(O)c(C=Nc2cc(C)on2)c1`: the inhibition is 1.5%.

Turning to `CCOC(=O)CN1CC23C=CC(O2)C(C(=O)Nc2ccc(F)cc2)C3C1=O` (stereo not given), the inhibition was 40.7%.

`CCC1Oc2ccc(Cl)cc2N(CC(=O)O)C1=O` (stereo not given): the inhibition was -3.7%.

Take `Cc1cc(C)n(-c2nc(SCC(=O)N3CCCC3)c3c4c(sc3n2)CCCC4)n1`: the inhibition was 49.7%.

As to `O=C(Nc1cccnc1)c1ccc2c(c1)OCO2`, the inhibition was 35.6%.

`FC(F)(F)c1cccc(Nc2ncnc3ccccc23)c1`: the inhibition was 44.1%.

Turning to `COc1ncnc2sc3c(c12)CCCC3`, the inhibition was 36.6%.

Consider `CCOc1ccc(C(O)Cn2c(=N)n(CCN3CCCCC3)c3ccccc32)cc1` (stereo not given), for which the inhibition is 9.8%.

As for `COc1ccc(COC(=O)c2n[nH]c3ccccc23)cc1F`, the inhibition was 57.1% (active).

As for `COc1ccc(Cn2cccc(NC(=O)Nc3ccc(C#N)cc3)c2=O)cc1`, the inhibition was 5.5%.

On to `COC(CNC(=O)Cn1ncc2ccsc2c1=O)OC`, for which the inhibition is 2.1%.

Turning to `C=CCSc1nc2c(c(=O)[nH]1)C(C(C)C)C(C#N)=C(N)O2` (stereo not given), the inhibition is -15.8%.

Turning to `Cc1ccc(C(=O)NCC(=O)O)cc1S(=O)(=O)N1CCCCC1`, the inhibition is -12.8%.

In the case of `Cc1ccc(NC(=S)NC(=O)c2ccc(-c3ccccc3)cc2)c(C)c1`, the inhibition is 8.6%.

Consider `CCc1ccc(CCC(=O)Nc2ccc(S(N)(=O)=O)cc2)o1`, for which the inhibition was -6.2%.

Consider `O=C(C(NS(=O)(=O)c1cccc2nsnc12)c1ccccc1)N1CCN(c2ccccc2)CC1` (stereo not given), for which the inhibition is 86.3% (active).

As for `CCOCCOCCC(C(=O)O)P(=O)(c1ccccc1)c1ccccc1` (stereo not given), the inhibition was -2.4%.

`c1nnc2c3c4c(sc3ncn12)CCC4`: the inhibition is 1.2%.

As for `Cc1cc(C)c2nc(NC(=O)C3CCCO3)sc2c1` (stereo not given), the inhibition is 14.4%.

`CC(C)NC(=O)CSc1ccccc1C(=O)NCc1ccc2c(c1)OCO2`: the inhibition was 33.8%.

`CC(=O)NS(=O)(=O)c1ccc(NC(=S)NC(=O)C(C)(C)C)cc1`: the inhibition is -2.4%.

Turning to `CCS(=O)(=O)N1CCCC(C(=O)NCCCN(C)Cc2ccccc2)C1` (stereo not given), the inhibition is -3%.

Consider `Cc1cc(C=O)c(C)n1-c1ccc(NC2CCCCC2)c([N+](=O)[O-])c1`, for which the inhibition is -2.5%.

Take `Cc1nc2ccccc2cc1OCc1ccc(F)cc1`: the inhibition is 17.6%.

Consider `CCN(CC)c1ccc(/C=N/Nc2nc(C)cc(=O)[nH]2)cc1`, for which the inhibition was 7.4%.

On to `Cc1cc(C)nc(NC(=O)C(C)N2C(=O)c3ccccc3C2=O)n1` (stereo not given), for which the inhibition is -21.4%.

Take `CCn1c(=N)n(CC(=O)c2cccc(OC)c2)c2ccccc21`: the inhibition was -12.1%.

Regarding `Cc1cc(-c2ccccc2)n2nc(C)c(-c3ccccc3)c2n1`, the inhibition is 30.7%.

For `CCCCN1C(=O)CC(N2CCOCC2)C1=O` (stereo not given), the inhibition is -0.3%.

For the compound `Cc1nnc(SCC(=O)Nc2ncc3c(n2)CC(C)(C)CC3=O)s1`, the inhibition was 1.5%.

Turning to `COC(=O)Cn1cc(C(=O)c2cccs2)c2ccccc21`, the inhibition is 26%.

`Cn1c(=O)c2c(ncn2CC(COCc2ccccc2Cl)OCc2ccccc2Cl)n(C)c1=O` (stereo not given): the inhibition was 49.2%.

Take `C#CCN1CC(C)/C(=N/O)CC1C` (stereo not given): the inhibition is -17%.

Turning to `CCCCNc1nc2c(c(=O)[nH]c(=O)n2C)n1CCOc1ccccc1`, the inhibition was 28.9%.

Take `CCCCc1c(O)nc2n(c1=O)CCS2`: the inhibition is -19.9%.

`FC(F)(F)c1cc(C(F)(F)F)c2ccc(N3CCN(c4ccccc4)CC3)nc2n1`: the inhibition is -3.4%.

As for `CCOC(=O)c1sc(NC(=O)c2cc(S(=O)(=O)N3CCOCC3)ccc2C)nc1C`, the inhibition was 35.4%.

Regarding `CCOc1ccc(N=Cc2c(O)n(-c3cccc(C)n3)c(=O)c3ccccc23)cc1`, the inhibition was 23.6%.

In the case of `CC1=NN(C(=O)Cc2ccc(C)cc2)C(O)(c2cccnc2)C1` (stereo not given), the inhibition was 62.6% (active).

As to `Cc1ccccc1-n1nc(C)c2cc(C(=O)NC3CC3)sc21`, the inhibition was 61.4% (active).

For the compound `CCn1c(Cc2cccs2)nnc1SCC(=O)c1ccc(C)cc1`, the inhibition was 94.1% (active).

Turning to `CC(C)c1ccc(N2CCN(C(=O)c3ccccc3NC(=O)/C=C(\C(=O)O)c3ccccc3)CC2)cc1`, the inhibition was 21.7%.

Turning to `COc1ccc(NC(=O)CSc2nc(NS(=O)(=O)c3ccc(C)cc3)cc(=O)[nH]2)cc1`, the inhibition is 85.4% (active).

For the compound `Cc1cc(C)c(S(=O)(=O)c2ccccc2)c(OC(=O)c2c(F)cccc2Cl)n1`, the inhibition is 12.4%.

Consider `O=C(Cc1ccc2c(c1)CCCC2)Nc1ccccc1Cl`, for which the inhibition is 27.1%.

As to `Cc1[nH]c2ccccc2c1C(=O)CSCC(=O)O`, the inhibition was 0.7%.

`CC(C)NC(=O)CSc1nnc(COc2ccccc2Cl)o1`: the inhibition was 60.8% (active).

With `CCCCOc1ccc(Cl)cc1CSc1nncn1N`, the inhibition is 86.7% (active).

Take `COc1ccc(C2N=C(N)N=C(N)N2c2ccccc2)cc1OC` (stereo not given): the inhibition is 57.2% (active).

`Cc1cccc(C)c1NC(=O)c1ccc(CN2CCc3ccccc3C2)cc1`: the inhibition was -19.5%.

As for `Cc1cc(C(=O)NCCCc2ccccc2)no1`, the inhibition is 10.8%.

Consider `COc1ccc(NC(=O)Nc2ccc3nsnc3c2)cc1`, for which the inhibition was 20.3%.

For the compound `CC(C)CNC(=O)C1CCCN(S(=O)(=O)c2ccc(-n3cnnn3)cc2)C1` (stereo not given), the inhibition was -17.5%.

`Nc1c(-c2ccc(F)cc2)cnn1C1CCS(=O)(=O)C1` (stereo not given): the inhibition was -15.6%.

`CCOC(=O)c1ccc(COC(=O)c2cc(=O)[nH]c3ccccc23)o1`: the inhibition was 69.5% (active).

As to `c1ccc(-c2cc(-c3nnc4sc(-c5ccccn5)nn34)[nH]n2)cc1`, the inhibition was 10.4%.

For the compound `CC1CCCCC1NC(=O)CSc1nnc(N)s1` (stereo not given), the inhibition was 4%.

For the compound `CC(C)OC(=O)c1sc2nc3c(cc2c1N)C(=O)CCC3`, the inhibition is 7.1%.

Consider `Cc1nc(SCC(=O)N2CC(=O)Nc3ccccc32)c2c(C)c(C)sc2n1`, for which the inhibition is 49.9%.

On to `c1ccc(Nc2nc(-c3ccncc3)cs2)nc1`, for which the inhibition was 98.6% (active).

Consider `Cc1ccc(S(=O)(=O)N2CCC(C(=O)N[C@@H](C)C(=O)NCc3ccccc3)CC2)cc1`, for which the inhibition was 6%.

For `CCCc1nc2ccccc2c(C(=O)OCc2nnc(-c3cc(OC)c(OC)c(OC)c3)o2)c1CC`, the inhibition is 69.1% (active).

Consider `Cc1nc(SCC(=O)Nc2cc(C)on2)c2c3c(sc2n1)CCCC3`, for which the inhibition was 7%.

With `CCOC(=O)c1sc2nc(SC)nc(-c3ccccc3)c2c1N`, the inhibition is 6.9%.

On to `CCCC(=O)N1CCc2[nH]c3ccccc3c2C1`, for which the inhibition was 25.3%.

`CCOC(=O)c1cccc(NC(=O)CCc2c(C)nc3ncnn3c2C)c1`: the inhibition was 2.3%.

On to `Cc1cc(C)c(S(=O)(=O)NCCCN2CCOCC2)cc1Br`, for which the inhibition is 53.9% (active).

With `COc1ccccc1C(=O)N1CCNC(=O)C1CC(=O)Nc1ccc(Cl)cc1` (stereo not given), the inhibition is 12.1%.

As to `c1coc(CNc2ncnc3ccccc23)c1`, the inhibition is -3.8%.

The inhibition is the change of the read-out against control, counted positive when it falls.

The values above are taken from PubChem BioAssay AID778 (Sanford-Burnham Center for Chemical Genomics, 2007).
